Hit rate of the full screen: of about 96,000 compounds, about 20,000 (21%) were called active.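 Rule for the calls: active = CYP2C19 inhibition above a set limit at 5 µM in the primary screen (cut at about 50% in these data); inactive = the rest.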 These entries were drawn from the full list.
biological target: Cytochrome P450 2C19 (Homo sapiens) (UniProt P33261); experiment: blockers of cytochrome P450 2C19 activity – biochemical, luminescence, ADME assay, primary screen (AID 778); details: CYP2C19 Supersomes, luciferin-H EGE luminescence, 30 min; at 5 µM; hits give high values;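 note: plate controls were negative control wells for no effect and 2.5 mM tranylcypromine positive control for full effect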
Sequence (P33261 whole entry, looked up): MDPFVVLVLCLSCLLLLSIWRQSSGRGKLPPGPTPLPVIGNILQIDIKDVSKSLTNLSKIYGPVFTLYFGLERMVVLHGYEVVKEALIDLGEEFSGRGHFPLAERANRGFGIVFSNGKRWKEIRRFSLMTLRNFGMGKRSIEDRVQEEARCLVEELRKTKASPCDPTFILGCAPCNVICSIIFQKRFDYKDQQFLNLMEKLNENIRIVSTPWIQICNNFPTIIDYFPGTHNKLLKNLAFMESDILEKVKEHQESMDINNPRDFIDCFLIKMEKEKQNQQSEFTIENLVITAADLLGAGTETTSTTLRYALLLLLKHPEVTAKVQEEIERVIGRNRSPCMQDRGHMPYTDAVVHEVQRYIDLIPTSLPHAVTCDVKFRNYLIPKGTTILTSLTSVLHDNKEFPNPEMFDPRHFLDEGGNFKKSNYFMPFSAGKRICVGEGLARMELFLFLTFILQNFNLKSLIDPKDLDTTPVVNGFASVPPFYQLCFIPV

inhibition, inactive:
Cc1ccc(S(=O)(=O)NCCN2CCOCC2)cc1C 24.8%
O=C1c2ccccc2C(=O)N1CC1c2ccccc2CCN1S(=O)(=O)c1ccccc1 (configuration not stated) 36.9%
Cc1cc(C(F)(F)F)c(C#N)c(SCC(=O)NC2CC2)n1 13.5%
CCc1ccccc1NC(=O)c1cccs1 -1%
Cc1ccc(C(=O)N2CCN(C(=O)N3CCOCC3)CC2)cc1 7.4%
Cc1ccc(CNC(=O)CCNS(=O)(=O)c2cccc3nonc23)cc1 15.9%
CCOc1ccc(NC(=O)CCC(=O)n2nc(C)cc2C)cc1 -8.5%
O=C(/C=C\NCC(=O)c1ccccc1)c1ccccc1 46.4%
CCCOc1ccc(N2CC(C(=O)Nc3ccccn3)CC2=O)cc1 (configuration not stated) -18.5%
Cc1cc(NC(=O)c2cnn3cccnc23)n(-c2ccccc2)n1 25%
Cn1c2c(c(=O)n(C)c1=O)C(c1ccc(O)cc1)Nc1ccccc1O2 (configuration not stated) 2%
COc1ccccc1NC(=O)CC(NCCN(C)C)C(=O)O (configuration not stated) -1.5%
COc1ccccc1NS(=O)(=O)N(C)C 4.9%
COc1ccc(S(=O)(=O)N2CCOCC2)cc1C(=O)Nc1nc2ccccc2s1 0.4%
O=C(NCc1ccccn1)c1cc2ccccc2oc1=O 1.3%
CC1(C)Cc2cccc(OCC(N)=O)c2O1 -16.5%
COc1ccccc1N(CC(=O)N1CCCCC1)S(=O)(=O)c1ccccc1 25.2%
O=C(Nc1ccc(S(=O)(=O)N2CCCC2)cc1Cl)C1=COCCO1 16.2%
CN1CCN(S(=O)(=O)c2ccc(NC(=O)c3ccco3)cc2)CC1 -15.6%
Cc1cc([N+](=O)[O-])c(N2CCC[C@@H]2C(=O)O)c([N+](=O)[O-])c1 -5.1%
CCCN(CCC)CCNC(=O)c1cc2c(C)nc3ccccc3c2o1 -9.3%
COc1cc(C2C(C(=O)OCCC#N)=C(C)NC3=C2S(=O)(=O)c2ccccc23)cc(OC)c1OC (configuration not stated) 15.8%
CC(=O)N1CCN(C(=O)c2cccc(S(=O)(=O)Nc3ccc(C)cc3)c2)CC1 11.6%
Cc1ccc(S(=O)(=O)c2ccc(Oc3ccccc3)cc2)cc1 -11.2%
CCOC(=O)C1CCCN(C(=O)c2sc3nc(C)nc(N4CCOCC4)c3c2C)C1 (configuration not stated) -5%
CC(=O)c1ccc(-n2nnnc2SCC(=O)N2CCN(C(=O)c3ccco3)CC2)cc1 -3.8%
Cc1cccc(-n2c(N)c(C(=O)N3CCN(C)CC3)sc2=S)c1 6.5%
CC1CN(c2cc(=O)n(Cc3ccc(F)cc3)c(=O)[nH]2)CC(C)O1 (configuration not stated) -11%
COc1ccc(CCN(C(=O)COc2ccccc2)c2nc(-c3ccccc3)cs2)cc1OC 35.3%
O=C(O)CSC(NC(=O)c1cccnc1)(C(F)(F)F)C(F)(F)F -13.3%
CCCCCCc1cc2cc(-c3nnc(-c4ccccc4)o3)c(=O)oc2cc1O 27.4%
CCc1ccc(Nc2ncc3c(n2)CC(c2ccco2)CC3=O)cc1 (configuration not stated) 1%
Fc1ccc(CSc2nnc(-c3cc4c(s3)-c3ccccc3CC4)o2)cc1 31.9%
CC1CCN(C(=O)Cn2cc(C(=O)c3ccco3)c3ccccc32)CC1 17.1%
O=C(Nc1ccc(NC(=O)c2cccs2)cn1)c1ccco1 17.3%
O=C(Oc1cccnc1)c1cc2ccccc2oc1=O -9.9%
Cc1ccc(S(=O)(=O)N2CCCC2CO)cc1 (configuration not stated) 18.4%
O=C1Nc2c(Br)cc(Br)cc2C1(O)N1CCOCC1 (configuration not stated) 41.6%
O=C(O)CSCc1nc2ccccc2s1 -10.2%
CCCCNC(=O)C(=O)c1ccccc1NC(C)=O 13%
CCOC(=O)N1CCC(NC(=O)COc2cc(=O)n(C)c3ccccc23)CC1 -16.3%
COc1cc(OC)cc(C(=O)Nc2ncc3c(n2)CC(C)(C)CC3=O)c1 9.1%
Cc1ccc(C(=O)CSc2nnc(Cn3nnc4ccccc43)n2C)cc1 13.9%
COc1cc2c(cc1OC)CN(C(=O)c1cc(=O)c3ccccc3o1)CC2 19.7%
Cc1nc2nc(SCC(=O)NCc3ccco3)nn2c(C)c1Cc1ccccc1 31.8%
COC(=O)c1ccc(C2CC(=O)Nc3cc(OC)c(OC)cc32)cc1 (configuration not stated) 36.1%
Cc1ccc(C(c2nnnn2C(C)(C)C)N2CCc3ccccc3C2)cc1 (configuration not stated) 14.4%
CC(=O)c1cnn(-c2cc(Oc3ccc(F)cc3)ncn2)c1C 46.1%
CCOc1cc(N2CCOCC2)c(OCC)cc1NC(=O)COC(=O)[C@H](Cc1c[nH]c2ccccc12)NC(C)=O -4.2%
O=C(CCS(=O)(=O)Cc1ccccc1F)NCCCN1CCCCC1 22.6%
Cc1ccc(C(=O)Nc2c(C#N)c(C)c(C)n2Cc2ccccc2)cc1 23.9%
O=c1[nH]nc(CSCc2ccccc2Cl)[nH]1 1.4%
CCCCNc1nc2c(c(=O)[nH]c(=O)n2C)n1CCOc1ccccc1 28.9%
CCCCSc1nc2c(c(=O)n1CC)SC(C)C2 (configuration not stated) 42%
O=C(Nc1ccccc1F)C1C2C=CC3(O2)C1C(=O)N(c1cccnc1)C3C(=O)NC1CCCCC1 (configuration not stated) -8.2%
Cc1ccc(NC(=S)NCCN2CCOCC2)cc1 23%
CC(=O)c1c(C)n([O-])c2ccccc2[n+]1=O -0.9%
Cn1c(=O)n(CCc2ccccc2)c(=O)c2c1nc1n2CCCN1c1ccccc1 14.9%
COCc1nnc(NC(=O)CS(=O)(=O)Cc2ccccc2)s1 1.9%
O=C(Nc1ccccc1Cl)N1CCN(c2ccc3nncn3n2)CC1 24.1%
Cc1nn(-c2ccccc2)c2sc(C(=O)N(Cc3ccco3)C(C)C(=O)NC(C)(C)C)cc12 (configuration not stated) 33.9%
Cc1cccc(-n2nc3c(c2NC(=O)c2ccc(Br)o2)CSC3)c1C -0.9%
Cc1cc2c(c(=O)n1C)C(C(C)C)C(C#N)=C(N)O2 (configuration not stated) 3.4%
CCSc1nnc(-c2cc3c(s2)-c2ccccc2CC3)o1 -5.2%
CCn1c(-c2ccoc2C)n[nH]c1=S 1.3%
CCS(=O)(=O)N1CCC(C(=O)N2CCN(c3ccccc3)CC2)CC1 -1%
O=C(NC(C(=O)NCCN1CCOCC1)C12CC3CC(CC(C3)C1)C2)C1CCCCC1 (configuration not stated) -0.8%
O=C(CSc1nc(-c2ccco2)cc(C(F)(F)F)n1)N1CCc2ccccc2C1 42.7%
Cc1cccc(N(CC(=O)Nc2ccc(-c3nc4ccc(C)cc4s3)cc2)S(C)(=O)=O)c1 1.8%
O=C1CCN(C(=O)Nc2ccccc2)N1 -3.2%
CCCNS(=O)(=O)c1ccc2c(c1)CCCN2C(C)=O 0.6%
COC(CNC(=O)Cn1ncc2ccsc2c1=O)OC 2.1%
O=C(NCc1ccco1)c1cnn2c(C(F)(F)F)cc(-c3ccco3)nc12 20.3%
Cc1ccc(OC(=O)c2cc3ccccc3o2)cc1 -12.8%
C#CCSc1nnc(-c2sc3ccccc3c2Cl)o1 25.2%
Cc1ccc2nc(-c3ccc(SCC(=O)Nc4cc(C)on4)nc3)[nH]c2c1 -9.6%
Cc1nc2ccccc2c2oc(C(=O)NCCCN3CCC(C)CC3)cc12 -6.7%
CC(=O)c1nc(N2C(=O)C3CC=C(C)CC3C2=O)sc1C (configuration not stated) -13.9%
Cn1c(=N)n(CC(O)c2ccccc2)c2ccccc21 (configuration not stated) -12.3%

inhibition, active:
COc1ccc(S(=O)(=O)N2CCCC2)c(C)c1C 72.2%
CS(=O)(=O)Nc1cccc(C2=NN(S(=O)(=O)c3ccccc3)C(c3cccs3)C2)c1 (configuration not stated) 72.2%
Cc1ccc(CC2CC(=O)N(c3ccc4c(c3)OCCO4)C2=O)cc1 (configuration not stated) 62.6%
C=CCNC(=O)c1sc(SC)cc1-c1ccc(Cl)cc1 83.9%
CCCCOC(=O)Cn1c(=O)n(CC(=O)OCCCC)c2cc(C)ccc21 55.8%
COc1cccc(C(=O)c2cc3ccc(O)cc3oc2=O)c1 83.3%
Cn1c(C(=O)OC(C(=O)NC2CCCCC2)c2ccccn2)cc2sccc21 (configuration not stated) 67.2%
CSc1nc(N(C)NC(=O)c2cccc(C)c2)c2ccccc2n1 77%
c1ccc(CSCCc2ccncc2)cc1 99.8%
Cc1cccn2c(=O)c(/C=C(\C#N)S(=O)(=O)c3ccc(Cl)cc3)c(N3CCC(C(N)=O)CC3)nc12 86.2%
COC(=O)c1ccccc1NC(=O)CN(Cc1ccc(Cl)cc1)S(C)(=O)=O 96.6%
O=C(CCC(=O)OCC(F)(F)C(F)F)NCc1ccccc1 71.6%
COc1c(C(=O)N2CCCC2)ccc2ccccc12 53%
O=C(COC(=O)c1ccccc1C(=O)c1ccccc1)c1ccco1 84.4%
Cc1cc(C)c(C#N)c(SCc2ccc3c(c2)OCO3)n1 96.5%
CCN(Cc1ccncc1)C(=O)c1cccc(S(=O)(=O)N2CCOCC2)c1 97%
Clc1ccc(-c2nnc(-c3ccccc3)nc2N2CCSCC2)cc1 72%
COc1ccc(O)c(C(=O)c2cnc3onc(C(C)C)c3c2)c1 100%

Reference: PubChem BioAssay AID778 (Sanford-Burnham Center for Chemical Genomics, 2007)
